# PubChem BioAssay AID1259319 (Sanford-Burnham Center for Chemical Genomics, 2017)
# Screen size: about 3,000 compounds; about 1,800 (60%) were called active.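 Rule for the calls: active = activation at or above a set limit, or at least 3 SD above the negative control mean; inactive = the rest.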 So high a share suggests a set chosen from earlier hits. The list is a sample of the results.
# Target: Nuclear receptor subfamily 1 group D member 1 (Homo sapiens) (UniProt P20393)
# Experiment: Rev-erbα–DNA interaction modulation, retest – biochemical, FITC-DNA, fluorescence polarization, single point, confirmation (AID 1259319);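 note: 0% = 35 nM protein with DMSO and 100% = 750 nM protein high control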
# Details: Rev-erb alpha FITC-DNA binding, 90 min, at 25 µM, hits give high values
# Chain of Nuclear receptor subfamily 1 group D member 1 (Homo sapiens) (P20393 whole entry, looked up): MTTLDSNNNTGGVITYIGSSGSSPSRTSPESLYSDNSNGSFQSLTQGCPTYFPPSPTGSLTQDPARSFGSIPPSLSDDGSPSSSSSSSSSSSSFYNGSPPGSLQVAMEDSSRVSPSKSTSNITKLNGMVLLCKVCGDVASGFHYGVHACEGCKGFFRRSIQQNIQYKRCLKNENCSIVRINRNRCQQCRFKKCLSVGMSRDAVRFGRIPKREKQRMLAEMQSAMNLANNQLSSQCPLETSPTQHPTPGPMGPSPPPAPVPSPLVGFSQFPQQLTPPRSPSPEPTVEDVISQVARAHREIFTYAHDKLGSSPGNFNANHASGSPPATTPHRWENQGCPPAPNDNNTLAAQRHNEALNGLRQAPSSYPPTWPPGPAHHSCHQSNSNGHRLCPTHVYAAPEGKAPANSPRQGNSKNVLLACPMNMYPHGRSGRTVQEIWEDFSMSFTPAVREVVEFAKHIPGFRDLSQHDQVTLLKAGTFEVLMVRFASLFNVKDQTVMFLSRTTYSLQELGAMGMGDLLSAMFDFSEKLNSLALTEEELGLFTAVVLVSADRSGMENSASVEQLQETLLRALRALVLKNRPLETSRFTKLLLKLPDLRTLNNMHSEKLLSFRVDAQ
row,SMILES,activation
1,CCOc1cc(-c2cc(-c3ccc(OC)cc3)nc(N)c2C#N)ccc1O,13.9% (inactive)
2,O=C(NCc1ccc(Cl)cc1)c1cc2c(nc3sccn32)s1,19.2% (active)
3,CSc1ccc(-c2c(C#N)c(N)nc3c2c(C)nn3-c2ccccc2)cc1,7.01% (inactive)
4,Cc1sc2ncnc(N3CCC(C(=O)Nc4nc5ccc(Cl)cc5s4)CC3)c2c1C,51% (active)
5,CC(=O)c1ccc(S(=O)(=O)N2CCN(c3nc4c(C)c(C)ccc4cc3C#N)CC2)cc1,181% (active)
6,COCc1cc(C)nc(SCC(=O)Nc2cccc(C)c2)c1C#N,-4.78% (inactive)
7,c1ccc(CSc2ncnc3c2sc2nc(N4CCOCC4)c4c(c23)CCCC4)cc1,93.6% (active)
8,CCCNC(=O)Nc1ccc2c(c1)C(=O)N(C)[C@H]1CC[C@H](CC(=O)NCC3CCCCC3)O[C@@H]1CO2,63.1% (active)
9,COc1ccc(-n2nc(C(=O)NCC(=O)Nc3cccc(C)n3)c3ccccc3c2=O)cc1,10.2% (inactive)
10,CCCCCn1nnnc1C1c2ccccc2C(=O)N1Cc1ccco1 (configuration not stated),-8.88% (inactive)
11,CN1C(=O)c2ccc(C(=O)Nc3ccc(Br)cn3)cc2C1=O,30.1% (active)
12,COc1ccccc1CC1(C)C(=O)Nc2ccc(OC(F)(F)F)cc21 (configuration not stated),60.9% (active)
13,O=C(CCn1c(=S)[nH]c2cc3c(cc2c1=O)OCO3)NCc1ccc(Cl)cc1,9.29% (inactive)
14,Cc1cc(NC(=O)CSc2nc3cc(Cl)ccc3c(=O)n2Cc2ccco2)no1,16.1% (inactive)
15,Cc1nc(N2CCN(c3ccccn3)CC2)c2c(C)c(C(=O)Nc3ccc(F)c(Cl)c3)sc2n1,17.3% (inactive)
16,CCOC(=O)c1sc(=NC(=O)c2ccc(Br)cc2)n(C)c1C,26.1% (active)
17,Cc1cc(/C=C(/C#N)C(=O)Nc2ccc(Cl)cc2)c(C)n1-c1cccnc1,53.9% (active)
18,COc1ccc(-c2c(C)cc3oc(=O)cc(-c4ccccc4)c3c2C)cc1C=O,8.9% (inactive)
19,O=C(CCn1c(SCC(=O)c2ccccc2)nc2ccccc2c1=O)NCc1ccc(F)cc1,36.3% (active)
20,COc1ccc(-n2nc3c(N4CCC(C(=O)NCc5ccccc5)CC4)nnc(C)c3c2C)cc1,32.9% (active)
21,C=CCn1c(=NC(=O)c2cccs2)sc2cc(NC(C)=O)ccc21,33.8% (active)
22,Cc1nc2nc(SCC(=O)Nc3cccc(F)c3)[nH]c2cc1Br,20% (active)
23,CN(C)S(=O)(=O)c1ccc(N2CCCC2)c(C(=O)Nc2ccc(Br)cc2F)c1,10.4% (inactive)
24,c1ccc(-c2cc(-c3nnc4sc(-c5ccccn5)nn34)[nH]n2)cc1,26.1% (active)
25,CN(C)c1ccc(/C=C2\NC(=S)N(Cc3ccccc3)C2=O)cc1,37.3% (active)
26,Cc1cc(Br)ccc1NC(=O)c1sc2ncn(CC(=O)N3CCN(c4ccccn4)CC3)c(=O)c2c1C,37.6% (active)

row,SMILES,activation
1,Cc1ccc(-c2nc3c(C)cc(Br)cn3c2Cc2ccccc2)cc1,14.9% (active)
2,Cc1nn(C)cc1N1C(=O)c2cccc3c(N)ccc(c23)C1=O,181% (active)
3,COC(=O)c1cccc(Cn2ccc3ccc(-c4ccc5ccn(C(=O)C6CCCCC6)c5c4)cc32)c1,43.5% (active)
4,COc1ccc(-c2nn(C)c(=O)c3ccccc23)cc1NC(=O)COc1ccccc1,33.9% (active)
5,CCOc1ccc2nc(Cl)c(C3CC(c4ccccc4)=NN3C(=O)c3cccs3)cc2c1 (configuration not stated),-0.503% (inactive)
6,Cc1cc(C)c2c(-c3ccc(F)cc3)c(C#N)c(=O)n(C)c2n1,24.5% (active)
7,Cc1cc2cc3c(cc2nc1SCC(=O)Nc1c(C)cccc1C)CCC3,16.2% (inactive)
8,NC(N)=Nc1nc2ccc(Br)cc2c(=O)[nH]1,21.2% (active)
9,CCOC(=O)C1=C(c2ccccc2)O/C(=C(/C(=O)OC)C(F)(F)F)S1,0.229% (inactive)
10,CN1C(=O)c2cccc3c(N)ccc(c23)C1=O,225% (active)
11,CC1(C)Cc2nc3sc4c(SCC(=O)NC(c5ccccc5)c5ccccc5)ncnc4c3cc2CO1,138% (active)
12,O=C1Cc2ccccc2Sc2ccc(Cl)cc21,23.2% (active)
13,CCN1/C(=C\c2ccc3ccccc3[n+]2CC)Sc2cc(C)ccc21,67.5% (active)
14,COc1cccc(-c2ccc(C#N)c(SCC(=O)NCCc3ccc(Cl)cc3)n2)c1,13.2% (inactive)
15,Cc1c(-c2ccccc2)nc(N)c(C#N)c1-c1cccs1,16.4% (inactive)
16,O=c1cc(N2CCCCC2)c(-c2ccccc2)nn1Cc1cccc(F)c1,8.56% (inactive)
17,CCOC(=O)c1c(C)oc2cc(Br)c(OCC(N)=O)cc12,40.3% (active)
18,COc1ccc2sc(-c3ccc(S(C)(=O)=O)cc3)c(-c3ccc(C(N)=O)cc3)c2c1,5.94% (inactive)
19,COc1ccc(CCNC(=O)CSc2nc(-c3ccc(OC)c(OC)c3)ccc2C#N)cc1,37% (active)
20,COc1cc(OC)c(N2CC(C(=O)Nc3cc(Cl)ccc3N3CCOCC3)CC2=O)cc1Cl (configuration not stated),1.79% (inactive)
21,Cc1nonc1NC(=O)CSc1nc2ccccc2cc1C#N,39.8% (active)
22,CCOC(=O)c1sc(NC(=O)CCN2CCOCC2)c(C(=O)OCC)c1C,5.98% (inactive)
23,Cn1c(=NC(=O)c2ccc3c(c2)OCCO3)sc2cc(S(C)(=O)=O)ccc21,12.7% (inactive)
24,COc1ccc(CNC(=O)c2nnn(CC(=O)Nc3cc(C)cc(C)c3)c2N)cc1,21.9% (active)
25,CCC(C)C1(C2CCCC2)NC(=O)NC1=O (configuration not stated),-1.67% (inactive)
26,CCOC(=O)c1ccc(NC(=S)Nc2cc(C)cc(C)n2)cc1,4.33% (inactive)
